From PubChem
Rango release inh: inhibition of RanGTP-driven Rango-importin beta dissociation | 340,000 compounds, 0.071% hits | Potency, µM (top dose mostly 46.1 µM) | Biochemical FRET Rango-importin beta, RanGTP-induced dissociation; calls by dose curve; also: nearly all actives have a fitted effect of over 45% in size
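Compounds preincubate 5 min with complex of recombinant Rango and importin beta in PBS with 1 mM DTT. Ran (0.6 uM) loaded with 2 mM GTP plus 0.2 uM RCC1 starts dissociation; FRET is recorded 45 min later.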
GCN5L2 inh: GCN5L2 (KAT2A) acetyltransferase inhibition; Q92830; GCN5L2 HAT assay, ThioGlo1 CoA-SH fluorescence; Potency, µM (top dose mostly 58.9 µM), actives largely listed as inhibitors; 390,000 compounds, 0.21% hits
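Fluorescence readout, Ex340nm/Em540nm: ThioGlo1 (50uM final) reacts with free CoA thiol released as 20nM GCN5L2 acetylates H3(1-25) peptide (75uM) using acetyl-CoA (70uM). Compound and enzyme sat 15 min beforehand; 20 min room-temperature reaction.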
VDR inh: blocks the human vitamin D receptor. P11473. VDR-SRC2-3 peptide fluorescence polarization, 2 h. Potency, µM, usual class: inhibitors. 400,000 compounds, 0.93% hits. AID 504847
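The screen uses fluorescence polarization to detect compounds that interfere with recruitment of the SRC2-3 coactivator peptide to VDR; plates are read after 2 h at room temperature.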
PI5P4Ka inh: blocks human PI5P4K alpha kinase activity. 330,000 compounds, 1.2% hits. PI5P4Kalpha enzyme, ADP-Glo luminescence, 60 min; hits give low values. max response, %. P48426; active = max response of -50% or lower; inconclusive = between -30% and -50%; inactive = -30% or higher; also: value at the top dose of about 77 µM
Target sequence (P48426 whole entry, looked up): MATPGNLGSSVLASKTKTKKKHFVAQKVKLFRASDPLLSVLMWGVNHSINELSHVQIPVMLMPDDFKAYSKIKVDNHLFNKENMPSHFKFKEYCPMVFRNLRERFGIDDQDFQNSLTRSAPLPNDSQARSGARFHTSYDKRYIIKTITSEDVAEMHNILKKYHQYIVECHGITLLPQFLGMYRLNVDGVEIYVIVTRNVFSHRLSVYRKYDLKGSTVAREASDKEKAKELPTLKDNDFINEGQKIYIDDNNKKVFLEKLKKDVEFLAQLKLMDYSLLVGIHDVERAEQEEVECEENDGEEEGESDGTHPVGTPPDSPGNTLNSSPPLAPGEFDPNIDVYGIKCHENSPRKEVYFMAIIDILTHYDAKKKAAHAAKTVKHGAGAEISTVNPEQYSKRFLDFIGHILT
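Single end-point luminescence (ADP-Glo) quantified ADP from PI5P4Kalpha turnover; ATP 5 microM final, 1 h at RT, 0.1% CHAPS and 0.28 mM EGTA in HEPES pH 7.4.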
PLK1 PBD block: blocks phosphopeptide binding to human PLK1 polo-box domain | P53350 | Plk1 PBD binding of FITC phosphopeptide, fluorescence polarization | Potency, µM, hits mostly inhibitors | 360,000 compounds, 2.8% hits | AID 720504; also: series mostly up to about 57 µM; nearly all actives have a fitted effect of over 65% in size
Rango complex inh: inhibitors of Rango-importin beta complex formation; 340,000 compounds, 0.031% hits; Potency, µM (series often up to 92.2 µM); Rango CFP/YFP FRET sensor + importin beta, 45 min; AID 540263; calls by dose curve; also: nearly all actives have a fitted effect of over 15% in size
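FRET biosensor Rango (snurportin 1 IBB between N-terminal EYFP and C-terminal Cerulean), 50 nM in PBS/1 mM DTT/0.02% Tween-20/0.1% BSA, preincubated 5 min RT with compound; 0.125 microM importin beta added, 45 min RT, CFP/YFP FRET ratio read.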
A number is an active result; - = inactive; ? = inconclusive; . = no result shown. Hits are enriched below; roughly 3.6% of the tested compounds scored in any of these assays. Unless noted, calls follow the shape of the dose curve; as a rule, active = well fitted curve in the direction sought with a large enough effect; inconclusive = small, poorly fitted or top-dose-only effect, or another doubt; inactive = no such curve, though single readings can be large; an effect the other way counts as inactive or inconclusive.

SMILES	Rango release inh	GCN5L2 inh	VDR inh	PI5P4Ka inh	PLK1 PBD block	Rango complex inh
CCOC(=O)CNC(=O)O[C@@H]1Cc2cc(OC)ccc2O[C@H]1c1cccc(OC)c1	.	.	-	.	.	.
COc1cccc2sc(NNC(=O)C3COc4ccccc4O3)nc12 (stereo unspecified)	-	-	-	-	-	-
O=C(CN1C(=O)c2ccccc2C1=O)NCc1ccc(F)cc1	-	-	?	-	7.52µM	-
CCc1ccc(Sc2cc(C(=O)NCCCN3CCC(C)CC3)c3ccccc3n2)cc1	.	-	-	.	.	.
COCCNS(=O)(=O)c1ccc2c(c1)Cc1cc(S(=O)(=O)NCCOC)ccc1-2	-	-	?	-	18.9µM	-
CC(=O)N(\C=C/C=C/C=C1\Sc2ccccc2C1=O)c1ccccc1	-	?	?	-66.2	?	?
O=C(N/C(=C\c1ccc(-c2ccccc2)o1)C(=O)N1CCOCC1)c1ccccc1	-	-	-	-	27µM	-
C1CCC[C@H]2CCCN3CC[C@H](CCCCCC[C@@H]4CCCN5CC[C@H](CC1)OC45)OC23	.	-	-	.	.	.
O=C(O)CCCN1C(=O)/C(=C/c2ccncc2)SC1=S	-	-	-	-	-	-
Cc1noc(C)c1CSc1ccc(Br)cc1	-	-	-	.	?	-
Cc1ccc(C2CC2c2n[nH]c(=S)n2-c2cccc(C)c2)cc1 (stereo unspecified)	-	-	-	-	24µM	-
O=C(NCc1ccc(Cl)cc1)c1n[nH]c([N+](=O)[O-])c1Cl	?	-	?	-	18.9µM	-
COc1cccc(C(=O)NCCSCc2ccccc2Cl)c1	-	-	-	-	-	-
NC(=O)C1=CN(C2OC(COP(=O)(O)OP(=O)(O)OC[C@H]3O[C@@H](n4cnc5c(N)ncnc54)[C@H](OP(=O)(O)O)[C@@H]3O)C(O)C2O)C=CC1 (stereo partly specified)	.	-	-	.	.	.
Cc1ccc(/C=C/C(=O)Nc2ccc([N+](=O)[O-])cc2)o1	-	-	-	.	-	-
Cc1cccn2c(=O)c3cc(C#N)c(=N)n(CCN4CCOCC4)c3nc12	8.2µM	-	-	-	-	?
NC(=O)c1ccc(NC(=O)COC(=O)CCC(=O)c2ccc(Cl)cc2)cc1	-	-	-	-	24µM	-
CCCCN1CC(c2nc3ccccc3n2CCCCOc2cccc(C)c2C)CC1=O (stereo unspecified)	.	-	-	.	.	.
Cn1cc(C(=O)O)c(=O)c2cc(S(=O)(=O)N3CCCCC3)ccc21	.	-	-	.	.	.
COc1ccc(NC(=O)c2cccc(N3C(=O)C4C5C=CC(C6CC56)C4C3=O)c2)c(OC)c1 (stereo unspecified)	-	-	-	-	23.8µM	-
O=C1NC(=S)S/C1=C/c1ccc(OC(=O)c2ccco2)cc1	-	-	-	-62	?	-
O=c1c(-c2ccccc2)coc2cc(O)cc(O)c12	.	28µM	28µM	.	.	.
COc1ccc(CNC(=O)Cc2c(C)c3cc4c(C)coc4c(C)c3oc2=O)cc1	.	-	-	.	.	.
O=C(Nc1ccc(C(=O)N2CCOCC2)cc1)C1CC1	-	.	-	-	-	-
CCCC(=O)N1CCN(c2ccc(NC(=O)c3cccs3)cc2)CC1	-	-	-	-	23.8µM	-
SMILES	Rango release inh	GCN5L2 inh	VDR inh	PI5P4Ka inh	PLK1 PBD block	Rango complex inh
CCCCCCCCNCCS(=O)(=O)NCc1ccccc1	-	.	-	-	-	-
CC1CCN(S(=O)(=O)c2cc(C(=O)N3CCN(c4cccc(Cl)c4)CC3)n(C)c2)CC1	.	-	-	.	.	.
CCOc1ccccc1CNC(=O)C1CCN(Cc2cc3ccccc3n2Cc2ccccc2)CC1	.	-	-	.	.	.
COc1cccc(C2CC(=O)N3CN(c4ccccc4F)CSC3=C2C#N)c1 (stereo unspecified)	?	16µM	45µM	-74	-	?
O=C(Nc1cc(Cl)ccc1Cl)c1cc(S(=O)(=O)N2CCCc3ccccc32)ccc1F	.	-	-	.	.	.
COc1ccc(OC)c(C(C)NC(=O)Cn2c(=O)cc(C)c3c(C)nn(-c4ccc(C)cc4)c32)c1 (stereo unspecified)	.	-	-	.	.	.
C=CCOc1ccc(/C=C2\SC(=S)N(C(C(=O)O)c3ccccc3)C2=O)cc1 (stereo unspecified)	-	-	79µM	-	30µM	-
Oc1c(Cl)cc(Cl)cc1/C=N/c1nc(-c2ccc(Cl)cc2)cs1	?	-	-	?	-	?
COc1ccccc1C(=O)Oc1ccc2c(c1)O/C(=C\c1ccncc1)C2=O	?	-	35.5µM	-57.1	-	?
CCOc1cc2sc(N3CCC(C(=O)Nc4ccc(C)cc4C)CC3)nc2cc1Br	.	-	-	.	.	.
Cc1cccc(CNC(=O)C2CCN(c3nn4cc(-c5ccc(F)cc5)nc4s3)CC2)c1	.	-	-	.	.	.
Cc1ccc(CNC(=O)c2cc(=O)c3cc(C)c(C)cc3o2)cc1	.	-	-	.	.	.
C=CCN(C(=O)Cc1cccs1)c1nc(-c2ccc(S(C)(=O)=O)cc2)cs1	?	-	-	-63	-	?
O=C1C=CC(=O)c2c(O)c(Cl)c(Cl)c(O)c21	.	20µM	4.5µM	.	.	.
COC1=CC(=O)C=C(OC)C1=O	-	-	22µM	-51	6µM	-
CCc1nnc(NC(=O)CSc2nccn2Cc2ccc(Cl)cc2)s1	.	-	-	.	.	.
CCCc1c(-c2ccc(O)cc2)nn(-c2ccc(O)cc2)c1-c1ccc(O)cc1	-	-	?	-52.8	-	-
CCOC(=O)c1cc(C(=O)OCC)c(=O)[nH]c1C	-	-	-	-	-	-
O=C(/C=C/c1cccc([N+](=O)[O-])c1)N1CCOCC1	-	-	-	-	-	-
O=C(Cn1cnc2sc3c(c2c1=O)CCCC3)NCC(=O)Nc1c(F)cc(F)cc1Br	-	-	-	-	29.9µM	-
Cc1ccc(N=Cc2cc3c(cc2[N+](=O)[O-])OCO3)cc1[N+](=O)[O-]	-	.	?	-64.5	?	-
COc1cc(C(=O)O[C@@H]2CC3CC[C@]2(C)C3(C)C)ccc1O	.	-	-	.	.	.
CCc1ccc(OCc2nnc(-c3ccccc3Br)o2)cc1	-	-	-	-	30µM	-
CC1=C(c2ccc(Cl)cc2)S(=O)(=O)N=C1N1CCN(c2cccc(C)c2)C(C)C1 (stereo unspecified)	.	-	-	.	.	.
N[C@@]1(C(=O)O)CO[C@H]2[C@H](C(=O)O)[C@H]21	.	-	-	.	.	.
Cc1cccc(OCCCCNCc2ccccc2)c1	-	-	-	-	-	-
Clc1ccc(OCCn2cnc3ccccc32)cc1	-	-	-	?	3µM	-
CN1CCC/C1=C1/C(=O)N(c2ccccc2)N=C1NC(=O)Nc1cccc(Cl)c1	-	-	?	?	3.77µM	-
Cc1cc(F)ccc1NC(=O)CN1C(=O)CCc2cc(S(=O)(=O)N3CCOCC3)ccc21	.	-	-	.	.	.
